Screening data from PubChem BioAssay.
D2 antag – antagonizes the human D2 dopamine receptor; HEK293 TREx D2 cells, calcium flux, dopamine EC80; AID 485344; 2% of 340,000 active; inhibition, % at 10 µM; P14416; in the data active = inhibition above about 30%; inactive = below that, where a call was filed
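Calcium mobilization kinetics were recorded at 1 s intervals in tetracycline-induced HEK293 T-REx D2 cells, first for 180 s after compound addition and then 180 s after EC80 dopamine.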
D2 PAM-1 – D2 dopamine receptor (human) potentiation | HEK293 T-REx D2, calcium flux, EC20 dopamine potentiation | AID 485347 | potentiation, % at 10 µM | 0.34% of 340,000 active | P14416;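 active = potentiation over 3 SD above the plate norm, cut at about 30% in these data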
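Calcium flux readout, no-wash dye, 1 read/s. Inducible HEK293 Trex D2 line, overnight 30 C. Compound alone 180 s (agonist flags), then EC20 dopamine, another 180 s to score potentiation.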
D2 ag-1 – agonists of human D2 dopamine receptor | AID 485358 | 0.53% of 340,000 active | activation, % at 2 µM | HEK293 T-REx D2 cells, calcium flux agonist mode | P14416;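 active = activation over 3 SD above normal in the single-dose calcium agonist read, cut at about 30% in these data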
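Tetracycline-induced HEK293 Trex cells with D2 receptor force-coupled to calcium signaling, plated overnight at 30 C and loaded with no-wash calcium dye. Calcium flux read kinetically for 180 s after compound addition; responses flag agonists.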
D2 PAM-2 – potentiates the human D2 dopamine receptor allosterically; P14416; DiscoveRx D2 beta-arrestin cells, luminescence, 90 min; 100% = 57 uM dopamine signal; potentiation, % (no concentration beside the values); 0.23% of 360,000 active; AID 624464; in the data active = potentiation above about 50%; inconclusive = mostly about 30% to 49%
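D2 cells co-treated with compound plus 50 nM dopamine (EC20) for 90 min at 37 deg C to detect potentiation. Beta-arrestin recruitment was read as enzyme-fragment luminescence after 1 h at ambient temperature. Full response was set by 57 uM dopamine.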
B2AR arrestin – recruits beta-arrestin to the human beta2-adrenergic receptor | P07550 | beta-arrestin recruitment to beta2AR, cell-based reporter | Potency, µM (titrated, usually from 46.1 µM), most hits filed as activators | 0.02% of 330,000 active; active = well fitted activation curve with a large enough effect; inconclusive = small, poorly fitted or top-dose-only effect; also: nearly all actives have a fitted effect of over 65% in size
Target sequence (P07550 whole entry, looked up): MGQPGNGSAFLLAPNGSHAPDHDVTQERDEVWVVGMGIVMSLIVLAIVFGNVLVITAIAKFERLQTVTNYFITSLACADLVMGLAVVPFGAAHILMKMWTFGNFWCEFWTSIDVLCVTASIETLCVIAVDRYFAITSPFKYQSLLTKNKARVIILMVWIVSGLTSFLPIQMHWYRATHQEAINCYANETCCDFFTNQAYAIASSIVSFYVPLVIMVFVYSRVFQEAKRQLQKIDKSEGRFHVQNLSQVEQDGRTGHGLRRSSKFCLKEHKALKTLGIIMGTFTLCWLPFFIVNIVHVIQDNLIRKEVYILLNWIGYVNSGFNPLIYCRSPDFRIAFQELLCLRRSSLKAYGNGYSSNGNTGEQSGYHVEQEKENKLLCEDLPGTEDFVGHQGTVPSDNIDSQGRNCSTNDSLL
D2 ag-2 – activates the human D2 dopamine receptor; AID 624465; DiscoveRx PathHunter D2 beta-arrestin, luminescence, 90 min; 100% = 57 uM dopamine signal; activation, % (no concentration beside the values); P14416; 0.084% of 360,000 active; in the data active = activation above about 40%; inconclusive = between about 15% and that limit
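DiscoveRx PathHunter D2 beta-arrestin cells (2,100/well) attached overnight, then compound-stimulated 90 min at 37 C in HBSS/10 mM HEPES/0.1% Tween-20 buffer; beta-galactosidase complementation read by luminescence after 1 h at ambient temperature. Dopamine 57 uM final (EC100) as control.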
A number is an active result; 0 = inactive; ? = inconclusive; - = no result given; ! = not active in a repeat. Most compounds without a hit are left out; they make up all but 2.4% or so of the library.

SMILES	D2 antag	D2 PAM-1	D2 ag-1	D2 PAM-2	B2AR arrestin	D2 ag-2
CCCc1nc2nc(C)c(NS(=O)(=O)c3ccc(CC(C)C)cc3)c(=O)n2[nH]1	0	32.4!	0	0	0	0
COc1cc(OC)cc(-c2nc(-c3ccc4c(c3)[nH]c(=O)n4C)no2)c1	-	0	0	-	-	-
Cn1c(C(=O)NCCN2CCOCC2)cc2c(=O)n(C)c3ccccc3c21	0	0	0	0	0	0
O=C(O)c1csc(-n2nc(-c3ccccc3)cc2C(F)(F)F)n1	48	0	0	0	0	0
CCN(C(=O)CSc1nnc(-c2ccccc2)o1)c1c(N)n(Cc2ccccc2)c(=O)[nH]c1=O	0	0	0	0	0	0
Cc1oc2c(c1C(=O)N1CCC(C)CC1)C(=O)c1ccccc1C2=O	0	0	0	0	0	0
COc1cccc(CNS(=O)(=O)c2ccc(S(=O)(=O)N3CCCC3)cc2)c1	0	32	0	0	0	0
OCCN1CCN(CC/C=C2/c3ccccc3Sc3ccc(Cl)cc32)CC1	73	0	0	0	0	0
CCCc1ccc(OC(=O)CSc2nnc(-c3cccs3)o2)cc1	-	0	0	-	-	-
CCOc1ccc2nc(NC(=O)COC)sc2c1	0	34	0	0	0	0
Cc1cc(=O)oc2cc(OCC(=O)OCC(=O)Nc3ccccc3C(C)C)ccc12	0	0	0	0	0	0
O=C(NNC1CCN(Cc2ccccc2)CC1)c1ccccc1	-	-	-	0	-	0
Cn1c(CN2CCN(c3ccc(Cl)cc3)CC2)nc2ccccc21	0	0	0	0	0	0
CNc1nc(-c2ccc3c(c2)CCN3C(=O)c2ccccc2F)cs1	0	0	0	0	0	0
CCc1cc2c(=O)n3c(nc2s1)-c1[nH]c2ccc(OC)cc2c1CC3	0	0	0	0	0	0
O=C(O)CCCNS(=O)(=O)Cc1ccccc1	0	0	0	0	0	0
COc1ccc(NC(=O)c2cccn2-c2nnc(N3CCCCC3)s2)cc1Cl	-	0	0	-	-	-
CC1(C(=O)Nc2nccs2)Cc2ccccc2C(=O)O1 (stereo not drawn)	0	0	0	0	0	0
C=CCNC(=O)c1oc2ccc(S(=O)(=O)N3CCC4(CC3)OCCO4)cc2c1C	0	33	0	0	0	0
COc1ccc(C2C(C(=O)NCCN(C)C)c3cc(OC)c(OC)cc3C(=O)N2C)cc1OC (stereo not drawn)	0	0	0	0	0	0
CC1=CC(C)(C)N(C(=O)CN2C(=O)CCC2=O)c2ccc(C)cc21	30.3	0	0	0	0	0
NS(=O)(=O)c1ccc(NC(=O)CSc2nnc3n2CCCCC3)cc1	-	-	-	0	0	0
O=C1C(Cl)=C(NCc2cccnc2)C(=O)c2ccccc21	34	0	0	0	0	?
O=C(CSc1nc(O)c(C2CCCCC2)c(=O)[nH]1)NCC1CCCO1 (stereo not drawn)	0	0	0	0	0	0
Cc1ccc(C(=O)NNC(=O)CCCCC(=O)NNC(=O)c2ccc(C)cc2)cc1	0	0	0	0	0	0
SMILES	D2 antag	D2 PAM-1	D2 ag-1	D2 PAM-2	B2AR arrestin	D2 ag-2
Cc1cc(-c2ccccc2)nc2cc(C(=O)NCc3ccco3)nn12	0	35.5	0	0	0	0
CCOc1ccc(Cl)cc1S(=O)(=O)N1CCC(C(=O)NCc2ccncc2)CC1	0	0	0	0	0	0
Oc1ccc2nnc3c(Br)cnn3c2c1	0	0	52.9	0	0	?
COc1ccc(NC(=O)CN(C)C(=O)CCSc2ccc(F)cc2)cc1	34	0	0	0	0	0
CCCN1CCN(C(c2cc3cc(OCC)ccc3[nH]c2=O)c2nnnn2C2CCCCC2)CC1 (stereo not drawn)	0	0	0	0	0	0
Cc1ccc(Cn2ccnc2SCC(=O)NCc2ccccc2Cl)cc1	-	0	-	-	-	-
CSCCC(N=C1NS(=O)(=O)c2ccccc21)C(=O)NCc1ccccc1F (stereo not drawn)	0	0	0	0	0	0
CN(C)CC/C=C1\c2ccccc2Sc2ccc(Cl)cc21	85	0	0	0	0	0
CNC(=O)CCSSCCC(=O)NC	0	0	0	0	0	0
CCOC(=O)C1CCN(Cc2ccc(OC)cc2OC)CC1	0	0	0	0	0	0
Cc1cccc(C(=O)NC2CCN(CC(=O)NCc3ccccc3F)CC2)c1	42	0	0	0	0	0
C/C(=N\NC(N)=O)c1cc(Cl)cc(Cl)c1O	53.6	0	0	0	0	0
O=C(Nc1cccnc1)C1COc2ccccc2O1 (stereo not drawn)	0	41	0	0	0	0
O=C1Nc2ccccc2S/C1=C/Nc1cccc(Cl)c1	0	0	0	0	0	0
COc1ccc(CC(=O)Nc2cccc(-c3csc(C)n3)c2)cc1	0	0	0	0	0	0
Fc1ccc(N2CCN(c3nnnn3-c3ccccc3)CC2)cc1	50.2	0	0	0	0	0
COCCn1c(=O)[nH]c2cc(C(=O)NCCCN3CCN(c4ccc(F)cc4)CC3)ccc2c1=O	58	0	35	0	0	0
NNc1nc(-c2ccccc2Cl)nc2ccccc12	0	0	0	0	0	0
CC1CCCCC1NC(=O)c1ccc(-n2cncn2)c([N+](=O)[O-])c1 (stereo not drawn)	0	0	0	0	0	0
NS(=O)(=O)c1ccc(NC(=O)/C=C/c2cccc(Cl)c2)cc1	35.2	0	0	0	0	0
COc1cc(NC(=S)N2CCN(c3ccccn3)CC2)c(OC)cc1Cl	0	0	34	0	0	0
c1ccc(Cc2nnc3sc(-c4ccncc4)nn23)cc1	0	0	0	0	0	0
Cc1cc(C)n(-c2ccc(C(=O)OCC(=O)N(CC(C)C)C3CCS(=O)(=O)C3)cc2)n1 (stereo not drawn)	51	0	0	0	0	0
Cc1occc1C(=O)N/N=C/c1ccccc1[N+](=O)[O-]	34.6	0	0	0	0	0
CCCC12CN3CCN(CC(C3)/C1=N\NC(=O)Nc1ccccc1)C2	53.9	0	0	0	0	0
Cc1cc(C)c(C)c(S(=O)(=O)NCc2cccnc2)c1C	0	0	0	0	0	0
